# Compound activity deposited in PubChem BioAssay by National Center for Advancing Translational Sciences (NCATS).
# HCMV inh – blocks human cytomegalovirus replication. HFF cells, HCMV-luciferase reporter, 72 h; stronger effect = lower value. activity change, negative = inhibition, % at 57.5 µM. hit rate 4.5% among 410,000. AID 1259415; in the data active means activity change below about -60%; inconclusive means no clear call, values can overlap the other calls; inactive means above about -39%
#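 After 16 h attachment at 37C, HFF cells received test compound and HCMV-luciferase (1 PFU/cell); reporter luminescence read 72 h later, data normalized against buffer-only and known inhibitor Salinomycin.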
# Pf growth 96h – inhibits malaria parasite growth, 96 h; P. falciparum luciferase reporter growth, 96 h; Potency, µM (doses to about 28.7 µM), inactives show at the highest dose activity change, negative = inhibition, hits mostly inhibitors; hit rate 6.9% among 320,000; AID 504834; further: potency means the concentration at half of the fitted maximal effect
#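 Two-generation exposure (96 h) targets delayed-death phenotype. Reporter parasites carrying integrated firefly luciferase, in red cells at 2% hematocrit and 0.05% parasitemia final, kept at 37 C, 5% CO2; luminescence loss indicates inhibition.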
# Pf growth 48h – inhibits P. falciparum growth in the first generation, 48 h; P. falciparum luciferase growth in erythrocytes, 48 h; hit rate 5.9% among 310,000; Potency, µM (top dose mostly 28.7 µM), for inactives: at the top dose activity change, negative = inhibition, actives largely listed as inhibitors; further: potency means the concentration at half of the fitted maximal effect
#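 Firefly luciferase activity from engineered P. falciparum reports growth; inhibitors lower the luminescent signal. Cultures contained 2% hematocrit erythrocytes at 0.1% final parasitemia.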
# HCV inh – inhibitors of hepatitis C virus infection; Huh7.5.1 HCVcc-Cre infection, luciferase reporter, 44 h; Potency, µM (titrated, usually from 41.8 µM), for the others: at the highest dose activity change, negative = inhibition, actives largely listed as inhibitors; hit rate 3.4% among 340,000; AID 651820; further: potency means the concentration at half of the fitted maximal effect
#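 Antiviral activity was scored by luciferase reporter output from cells infected with HCVcc-Cre (~0.5 moi) in presence of compound, 44 h infection period, cells seeded 1,000/well 4 h prior.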
# * = called active by the depositor; i = inactive; ? = inconclusive; · = no result shown. Only some compounds are listed: those with a hit (about 13% of all), similar ones and a draw of the others. Unless noted, the call rests on the fitted dose curve; in most records, active means well fitted inhibition curve with a large enough effect; inconclusive means small, poorly fitted or top-dose-only effect, or another doubt; inactive means no such curve, though single readings can be large or run the other way. On the % scale 0 is the no-effect control and ±100 the full control effect.
SMILES,HCMV inh,Pf growth 96h,Pf growth 48h,HCV inh
COc1cc(NC(=O)Cn2c(=O)n(Cc3ccccc3OC)c(=O)c3cccnc32)cc(OC)c1,-17,·,·,·
O=C(Oc1cccc(/C=N/Nc2nc(N3CCOCC3)nc(N3CCOCC3)n2)c1)c1ccco1,125,35%,5%,1.1µM*
COc1ccc(CCNC(=O)c2c(C)oc3ncn(CC(C)C)c(=O)c23)c(OC)c1,11,·,·,·
COCc1cc(C)nc(SCC[N+](C)(C)CC(=O)c2ccc(Br)cc2)c1C#N,-1,2%,?,32µM*
CN(C)S(=O)(=O)Oc1cccc(C(=O)Nc2cccc(Cl)c2)c1,-29,96%,154%,8.9µM*
Cc1cc(CSc2ccccc2)ccc1NC(=O)c1ccc(CN2CCOCC2)cc1,-77*,2.9µM*,-34%,?
CN(C)/N=C/c1ccc(Sc2ccc([N+](=O)[O-])cc2[N+](=O)[O-])o1,?,-22%,-11%,?
C=CCn1c(C)cc(C2=NNC(=NC(C)(C)C)SC2)c1C,-85*,0%,-61%,?
Nc1nc(NCC2CCCO2)nc(Nc2ccccc2)c1[N+](=O)[O-] (configuration not stated),-17,?,10µM*,-19%
COc1cccc(NC(=O)c2oc3ccccc3c2NC(=O)c2ccc(C(F)(F)F)cc2)c1,5,·,·,·
O=C(N/C(=C/c1cccs1)C(=O)N1CCCCCC1)c1ccccc1,-98*,6%,?,15%
Cc1nn(Cc2cccc(C(=O)NC34CC5CC(CC(C5)C3)C4)c2)c(C)c1Br,-39,8.3µM*,15µM*,14µM*
COC(=O)N/N=C/c1ccccc1Cl,-75*,78%,i,3%
COc1ccccc1N(C)S(=O)(=O)c1ccc(C(=O)Nc2nc(C)c(C(C)=O)s2)cc1,-1,?,12µM*,2%
Cc1cccc(N=C2NN=C(c3ccc4c(c3)OCCO4)CS2)c1,107,-82%,-83%,-25%
O=C(NN1CCN(Cc2ccccc2Cl)CC1)c1ccc(Cl)cc1,-61*,-13%,3%,4%
CCC(=O)N1N=C(c2ccc(NS(=O)(=O)c3ccc(C)cc3)cc2)CC1c1ccco1 (configuration not stated),81,·,·,11µM*
CC1(C(=O)NCc2cccc3ccccc23)CCN1C(=O)Cc1ccc(-c2ccccc2)cc1 (configuration not stated),-11,·,·,·
CCCOc1ccccc1N/C(N)=N/c1nc(C)cc(C)n1,-19,-23%,15µM*,-3%
COc1ccc2nc(C)cc(Nc3ccc(N4CCOCC4)cc3)c2c1,-86*,3%,2.9µM*,?
Cc1ccc(CN2CCC(CNC(=O)c3cnn(-c4ccccc4)c3C3CCN(C(=O)OC(C)(C)C)CC3)CC2)cc1,0,·,·,·
COc1cccc(/C=C/C(=O)OCC(=O)Nc2ccccc2Sc2ccccc2)c1,-65*,14%,5%,10%
CCNC(=S)Nc1cccc([N+](=O)[O-])c1,·,17%,47%,5%
C/C(=N\NC(=O)c1nnn(-c2nonc2N)c1CSc1ccccc1)c1ccc2c(c1)OCO2,-22,6%,3%,23%
COc1ccc2c(c1)CCC/C(C)=C/C(=O)c1ccccc1O2,3,·,·,·
SMILES,HCMV inh,Pf growth 96h,Pf growth 48h,HCV inh
Cc1csc2nc(COC(=O)CNC(=O)c3ccccc3Cl)cc(=O)n12,20,·,·,·
CC1(C(=O)NS(=O)(=O)c2ccc(F)cc2F)CCN1C(=O)C1(c2ccc(Cl)cc2)CCC1 (configuration not stated),-37,·,·,·
COc1cc(/C=C/C(=O)Nc2cccnc2)cc(OC)c1OC,54,9.3µM*,-16%,?
CCc1ccccc1NC(=O)c1nnn(Cc2ccc(Cl)cc2)c1N,-7,·,·,·
Cc1ccc2nc(C)cc(C(=O)N3CCCC(N4CCN(c5ccccc5C)CC4)C3)c2c1 (configuration not stated),-14,1%,12µM*,?
Nc1ccc(-c2cc(-c3ccc(N)cc3)nc(-c3ccccc3)n2)cc1,-2,43%,14%,1%
COc1ccccc1NC(=O)C(Cc1ccccc1)NS(=O)(=O)c1cccc2nsnc12 (configuration not stated),-15,·,·,·
CCOc1ccc(-c2nc(CNC(=O)NC3CCCCC3)c(C)o2)cc1,9,·,·,·
CC(C)CCNC(=O)c1cn(CC(C)C)c(=O)c2c1c1ccccc1n2C,14,?,-24%,5%
CCOC(=O)c1c(Oc2ccc(C(=O)OC)cc2)nnc(-c2ccccc2)c1-c1ccccc1,-9,·,·,·
C[C@@H]1Cn2cnc(C(=O)N(C)Cc3ccccc3)c2C(=O)N1,0,·,·,·
Cc1c(C(=O)NCCc2ccccc2)oc2ccccc12,121,-9%,245%,6%
COc1ccc2c(C)cc(N3CCN(c4ccc(F)cc4)CC3)nc2c1,7,·,?,-18%
CCOC(=O)C(C(=O)Nc1ccccn1)C1CCCCC1 (configuration not stated),-11,9.3µM*,6%,0%
Cc1ccc(NC(=O)CC2Nc3cc(C)c(C)cc3NC2=O)c(C)c1 (configuration not stated),36,·,·,·
O=C(Cc1ccc(S(=O)(=O)N2CCOCC2)s1)NCC(=O)Nc1ccccc1Br,-13,-1%,6%,12%
CCN1C(=O)/C(=C\N2CCCCCC2)SC1=S,31,12µM*,?,-26%
Cc1ccccc1NC(=O)CN1C(=O)CCn2nc(-c3cccn3C)cc21,24,·,·,·
O=[N+]([O-])c1ccc(N/N=C/c2c[nH]c3ccccc23)c(S(=O)(=O)Nc2ccc(Cl)cc2)c1,-37,·,-16%,?
Cc1cccc(NC(=O)C2CCCN(S(=O)(=O)c3cccc4nsnc34)C2)c1 (configuration not stated),-30,8.3µM*,·,?
CC(=O)Nc1nc2c(s1)CCc1ccccc1-2,0,62%,67%,?
COC(=O)Cc1ccc(NC(=S)N2CCN(c3cccc(O)c3)CC2)cc1,-64*,113%,?,?
Cc1ccc(S(=O)(=O)Nc2cccc(CP(=O)(c3ccccc3)c3ccccc3)c2)cc1,-32,9.3µM*,3.3µM*,-16%
